# Laboratory results reported in PubChem BioAssay AID624330 (Southern Research Specialized Biocontainment Screening …, 2012).
# Among all 340,000 compounds or so, about 2,100 (0.62%) were called active. Only a sample is shown. Results with a measured potency or affinity are listed apart. Unmarked numbers belong to inactive results.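 The calls were made as follows: active = first-screen hits whose inhibition reached a set limit at any dose in the follow-up dose series; inconclusive = inhibition above the set first-screen limit but never retested; inactive = the rest.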
# Target: Rac GTPase-activating protein 1 (Homo sapiens) (UniProt Q9H0H5)
# Sequence (Q9H0H5 whole entry, looked up): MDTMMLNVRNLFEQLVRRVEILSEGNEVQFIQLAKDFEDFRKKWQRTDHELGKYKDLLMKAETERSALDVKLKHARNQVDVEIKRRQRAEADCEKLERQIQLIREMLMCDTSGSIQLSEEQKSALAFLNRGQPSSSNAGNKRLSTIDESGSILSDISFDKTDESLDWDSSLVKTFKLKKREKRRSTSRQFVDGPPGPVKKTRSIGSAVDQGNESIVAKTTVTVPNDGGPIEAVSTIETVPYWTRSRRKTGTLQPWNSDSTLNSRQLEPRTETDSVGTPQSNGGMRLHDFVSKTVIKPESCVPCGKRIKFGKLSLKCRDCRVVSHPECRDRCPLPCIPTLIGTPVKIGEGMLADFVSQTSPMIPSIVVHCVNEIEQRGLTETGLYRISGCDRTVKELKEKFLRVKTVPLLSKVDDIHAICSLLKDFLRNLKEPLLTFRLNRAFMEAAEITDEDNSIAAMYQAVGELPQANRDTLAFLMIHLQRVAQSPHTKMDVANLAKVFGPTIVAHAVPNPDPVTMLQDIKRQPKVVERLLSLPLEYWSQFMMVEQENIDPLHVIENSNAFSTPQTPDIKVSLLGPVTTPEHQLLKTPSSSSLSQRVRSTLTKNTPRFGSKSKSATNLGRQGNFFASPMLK
# Experiment: MgcRacGAP GTPase-activating activity inhibitors, confirmation, biochemical, ADP Hunter fluorescence, primary and confirmatory (AID 624330);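 also: fluorescence reports GDP produced by GAP-driven GTP hydrolysis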
# Conditions: MgcRacGAP-stimulated Rac1 GTP hydrolysis, at 30 µM, stronger effect = higher value, GST-tagged Rac1 F28L mutant substrate
row,SMILES,inhibition [%]
1,COc1cc(OC)c(OC)cc1CN1CCN(Cc2ccco2)CC1,20.1
2,CCc1sc(C(=O)NCCCN2CCCC2=O)cc1Br,-10
3,Cc1ccc(C)c(S(=O)(=O)N2CCN(C(=O)CSc3ccccc3)CC2)c1,8.52
4,CC(Sc1nnc(-c2ccncc2)n1C)C(=O)NCC1CCCO1 (stereo not drawn),1.73
5,CN(C)CCOC(=O)CC12CC3CC(C1)CC(CC(=O)OCCN(C)C)(C3)C2,5.06
6,COc1cccc(CNC(=O)c2ccc(S(=O)(=O)N3CCCCC3)cc2)c1,9.59
7,Cc1ccc(S(=O)(=O)Nc2cc(=O)[nH]c(SCC(=O)Nc3ccccc3C(F)(F)F)n2)cc1,5.86
8,CCOC(=O)CC(NC(=O)CCc1c(C)nc2nc(C)nn2c1C)c1ccc(OC(C)C)cc1 (stereo not drawn),8.74
9,CCOc1ccc(C(=O)O)cc1OC,5.02
10,CCOc1ccc(C(N)=O)cc1OC,-0.9
11,CCN(CC)Cc1cc(C(C)=O)ccc1OCC(C)C,-0.12
12,CCCOc1ccc(N)cc1N,18.7
13,COc1ccc2[nH]c3c(c2c1)CCN1C(=O)C(CC(=O)NCCC2=CCCCC2)C[C@H](C(=O)N2CCCCC2)[C@@]31CCc1ccccc1 (stereo partly drawn),3.14
14,CCc1nc(N)c(C#N)c(-c2ccc(F)cc2)c1C,16
15,O=C(Nc1ccc(C(F)(F)F)cc1)C1CC(=O)N(c2ccc3c(c2)OCCO3)C1 (stereo not drawn),11.2
16,O=C(COC(=O)c1ccccc1O)Nc1ccc(OC(F)F)cc1,6.22
17,[O-]/C(=C(\C(=S)Nc1cccc2ccccc12)[n+]1ccccc1)c1ccc(OC(F)F)cc1,8.46
18,Cc1ccc(S(=O)(=O)C2CCCCC2=O)cc1 (stereo not drawn),12.8
19,Nc1ccc(CCC(=O)N2CCCC2)cc1,3.67
20,Cc1c(Cl)c([N+](=O)[O-])nn1Cc1ccc(C(=O)N/N=C\c2cccc(Br)c2)o1,6.83
21,COc1cc(/C=N/NS(=O)(=O)c2ccc(C)c([N+](=O)[O-])c2)cc([N+](=O)[O-])c1O,22.1
22,O=[N+]([O-])c1cccc(/C=N/NS(=O)(=O)c2ccccc2)c1,3.56
23,COc1cc(/C=N/NC(=O)c2cccc([N+](=O)[O-])c2)cc(OC)c1O,6.29
24,Cc1ccc(S(=O)(=O)N/N=C/c2ccc(O)c(O)c2)cc1[N+](=O)[O-],30.2

row,SMILES,inhibition [%]
1,Cc1c(Cl)c([N+](=O)[O-])nn1Cc1ccc(C(=O)N/N=C\c2ccccn2)o1,3.44
2,O=C(CNC(=O)c1cccc(F)c1)N/N=C/c1cccc([N+](=O)[O-])c1,4.45
3,CCN(CC)c1ccc(/C=N/NS(=O)(=O)c2cccc([N+](=O)[O-])c2)cc1,23.2
4,O=C(C1CCN(S(=O)(=O)N2CCCCC2)CC1)N1CCCCC1,6.28
5,CC1=C(C(=O)N2CCCC(CCC(=O)NCc3ccc(F)c(F)c3)C2)OCCO1 (stereo not drawn),6.22
6,COc1ccc(/C=N/NC(=O)c2cccc([N+](=O)[O-])c2)cc1OC,7.73
7,COc1ccc(/C=N/NC(=O)c2cccc([N+](=O)[O-])c2)cc1O,8.06
8,Cc1cccc(NC(=O)CSc2nnc(CNC(=O)c3cccs3)o2)c1C,8.9
9,CC(C)NC(=O)CSCc1c(F)cccc1Cl,9.25
10,Cc1ccn2c(NCc3ccc4c(c3)OCO4)c(-c3ccc(O)cc3)nc2c1,15.5
11,Cc1ccc(-c2nc3cnccn3c2Nc2ccc3c(c2)OCO3)cc1,24.2
12,Oc1ccc(-c2nc3ncccn3c2Nc2ccc3c(c2)OCCO3)cc1,11.9
13,Oc1ccc(-c2nc3ccccn3c2NCc2ccc3c(c2)OCO3)cc1,24.6
14,Cc1cccc(Nc2c(-c3ccc(N4CCOCC4)cc3)nc3ncccn23)c1,7.86
15,Cc1ccc(-c2nc3ccccn3c2NCc2ccc3c(c2)OCO3)cc1,11.7
16,S=C1NC[C@H](CC2CCCCC2)N1CC1CCCCC1,5.21
17,COc1c(C)cc(C(=O)C2CCCN(Cc3cccc4nccnc34)C2)cc1C (stereo not drawn),5.94
18,CCCNC(=O)Nc1nnc(C2CC2)s1,2.83
19,Cc1ccc(C(=O)NCCc2ccccc2)cc1S(=O)(=O)N1CCOCC1,1.5
20,CCN(CC)CCCNC(=O)c1cc2c(-c3ccc(Cl)cc3)nn(C)c2s1,15.3
21,CCCN(CCC)CCNC(=O)c1cc2c(-c3ccc(Cl)cc3)nn(C)c2s1,31.8
22,CCOc1ccc(-c2nnc(SCC(=O)O)n2Cc2ccccc2)cc1,8.65
23,COc1ccc(C)cc1NC(=O)CNC(c1ccccc1)c1ccccc1,1.89
24,COc1ccc(C)cc1NC(=O)C(NCC1CCCO1)c1ccccc1 (stereo not drawn),6.45
